The results in this text go back to PubChem BioAssay (NCI).

Each structure is given as a SMILES string. This is part of a sample that, as a whole, favours compounds with a hit. Of some 79,000 tested, about 15% had one in any assay. Active and inactive are the calls of the source. Cut-off read from the data, not from the text of the source: active = growth inhibition above about 70%; inactive = the rest.

The first test in a line: NCI Yeast Anticancer Drug Screen. Data for the bub3 strain (AID 167). Particulars: S. cerevisiae bub3 mutant strain, at 50.0 µM, stronger effect = higher value. The method, boiled down:
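Whole-cell yeast assay. The mutant strain was incubated with compounds, and growth inhibition was determined by comparison with vehicle-treated cells.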
Take `C(=C\c1ccc(OCc2ccccc2)cc1)/c1ccc(OCc2ccccc2)cc1`: the growth inhibition is -24.6% (inactive).

On to `C=CCNC(=O)N(CCC)CCCCC(NC(C)=O)C(=O)NCc1ccccc1` (stereo not given), for which the growth inhibition is 8.75% (inactive).

For `CC1(C)OC(=O)C(=Cc2cccc3ccc4ccccc4c23)C(=O)O1`, the growth inhibition was 40.7% (inactive).

With `CC1(C)C2CCC3CC(CCC#N)CCC3C21C#N` (stereo not given), the growth inhibition is -37.8% (inactive).

As to `Cc1ccc(S(=O)(=O)OCC(c2ccccc2)C(F)(F)F)cc1` (stereo not given), the growth inhibition is 18.6% (inactive).

With `CC(NC(=O)C(C)(C)C)c1ccc2c(c1)OCCO2` (stereo not given), the growth inhibition is 4.3% (inactive).

Take `CCCCC1CCC2CCCCC2C1` (stereo not given): the growth inhibition is -11.2% (inactive).

Turning to `CCOC(=O)NC(=O)CC#N`, the growth inhibition is -4.2% (inactive).

As to `Fc1ccc(N2C(c3ccccc3)=N[C@@H](N3CCOCC3)[C@@H]2N2CCOCC2)cc1`, the growth inhibition was -2.2% (inactive).

On to `C(=C/c1ccccc1)/CN1CCCCC1`, for which the growth inhibition was 37.2% (inactive).

Consider `O=C(O)C1C(CCl)=C1CCl`, for which the growth inhibition was 4.7% (inactive).

`CC(OC(C(O)C=O)C(O)C(O)CO)C(=O)N[C@@H](C)C(=O)O` (stereo not given in full): the growth inhibition is -9.2% (inactive).

Take `CC1(C)C2C/C(=N/O)C(=O)C1C2` (stereo not given): the growth inhibition is -16.9% (inactive).

For `C/C(O)=C(\C=N\C(=S)N=Nc1c(O)[nH]c2ccccc12)C(=O)Nc1ccccc1C`, the growth inhibition was 62% (inactive).

Take `CC(CN(C)C)/C(=N\Nc1ccccc1)c1ccccc1` (stereo not given): the growth inhibition was -7.85% (inactive).

On to `COc1ccc(/C=N/CCl)cc1`, for which the growth inhibition was -22.1% (inactive).

Turning to `CCC(=O)N(C)c1ccccc1`, the growth inhibition is -0.35% (inactive).

`CNC(=O)n1cnc2ccccc21`: the growth inhibition was 60% (inactive).

In the case of `CCCCCCCCCCCCCCCCc1c(C(=O)OC)nc(NN)[nH]c1=O`, the growth inhibition was 2.1% (inactive).

`C/C(=N/N=C(N)N)c1cnn(C(=N)N)c1C`: the growth inhibition was 20.9% (inactive).

Take `CC1CCc2c(O)ccc(O)c21` (stereo not given): the growth inhibition is -5% (inactive).

Turning to `CC12CCC(=O)C=C1CCC1C2CCC2(C)C1CCC2(O)C(=O)Cn1c(=O)[nH]cc(F)c1=O` (stereo not given), the growth inhibition is -1.2% (inactive).

With `CCOC(=O)C(C)(C)/C=C\C(Cl)=C(Cl)Cl`, the growth inhibition is 19.2% (inactive).

On to `O=C1c2ccccc2C(=O)N1Cl`, for which the growth inhibition is 2.2% (inactive).

For `COC(=O)C(CO)NC(=O)C(CC(C)C)NC(=O)C(CC(C)C)NC(=O)OCc1ccccc1` (stereo not given), the growth inhibition was -5.1% (inactive).

In the case of `NC(=O)NC(N)=O`, the growth inhibition is 18.9% (inactive).

In the case of `O=C(C[N+]1(c2ccccc2)CCOCC1)c1ccccc1`, the growth inhibition was -4.25% (inactive).

Regarding `CC1OC(CC(=O)O)CC2=C1C(=O)c1c(O)cccc1C2=O` (stereo not given), the growth inhibition is -14.2% (inactive).

Turning to `CCNc1ncc2nc(CC(=O)OC)c(=O)n(CC)c2n1`, the growth inhibition is 10.5% (inactive).

In the case of `N#C/C(=C1/Sc2c(nc[nH]c2=O)N1c1ccccc1)c1nc2ccccc2[nH]1`, the growth inhibition was -40% (inactive).

In the case of `O=C(CSc1cc(Cl)c(Cl)cc1Cl)Nc1cccc(Cl)c1`, the growth inhibition was -2.85% (inactive).

On to `O=C(/C=C/c1ccc(Cl)cc1)c1cccs1`, for which the growth inhibition is 9.55% (inactive).

For the compound `COC(=O)C1=C(C)N(NC(N)=O)C(C)(O)C12CCOC2=O` (stereo not given), the growth inhibition was -5.95% (inactive).

Consider `CN(C)CCCNC(=O)N/N=C/c1ccc(O)cc1`, for which the growth inhibition was 1.65% (inactive).

As to `O=C1C(=C(c2ccccc2)N2CCCCC2)C(=O)c2ccccc21`, the growth inhibition was 19.3% (inactive).

`Cc1nnc2cc(C(=O)O)c3ccccc3n2c1=O`: the growth inhibition was -20.1% (inactive).

In the case of `COc1cc(OC)c(OC)cc1/C=N/N=C(\N)NO`, the growth inhibition was -13.1% (inactive).

As for `CC(=O)c1c(C)[nH]c(-c2ccccc2)c1NS(=O)(=O)c1ccc(N)cc1`, the growth inhibition was 4% (inactive).

`O=C(CCN1CCCCC1)Nc1ccc2sc3ccccc3c(=O)c2n1`: the growth inhibition is 11.1% (inactive).

Turning to `CCCC(SCCO)C(CC)CSCCO` (stereo not given), the growth inhibition was 13.1% (inactive).

A further test can be described thus: NCI Yeast Anticancer Drug Screen. Data for the mlh1 rad18 strain (AID 175). Particulars: S. cerevisiae mlh1 rad18 strain growth inhibition; at 50.0 µM; stronger effect = higher value. A digest of the protocol: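 Inhibition values reflect reduced growth of mutant yeast versus vehicle-treated controls following compound exposure; the mutations affect DNA damage repair.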
Turning to `C(=C\c1ccc(OCc2ccccc2)cc1)/c1ccc(OCc2ccccc2)cc1`, the growth inhibition was -26% (inactive).

Turning to `C=CCNC(=O)N(CCC)CCCCC(NC(C)=O)C(=O)NCc1ccccc1` (stereo not given), the growth inhibition was 4.35% (inactive).

On to `CC1(C)OC(=O)C(=Cc2cccc3ccc4ccccc4c23)C(=O)O1`, for which the growth inhibition is 40.6% (inactive).

As for `CC1(C)C2CCC3CC(CCC#N)CCC3C21C#N` (stereo not given), the growth inhibition is -23.1% (inactive).

As to `Cc1ccc(S(=O)(=O)OCC(c2ccccc2)C(F)(F)F)cc1` (stereo not given), the growth inhibition is -1% (inactive).

On to `CC(NC(=O)C(C)(C)C)c1ccc2c(c1)OCCO2` (stereo not given), for which the growth inhibition is 2.85% (inactive).

With `CCCCC1CCC2CCCCC2C1` (stereo not given), the growth inhibition is 8% (inactive).

On to `CCOC(=O)NC(=O)CC#N`, for which the growth inhibition is 10.7% (inactive).

Consider `Fc1ccc(N2C(c3ccccc3)=N[C@@H](N3CCOCC3)[C@@H]2N2CCOCC2)cc1`, for which the growth inhibition is 20% (inactive).

As to `C(=C/c1ccccc1)/CN1CCCCC1`, the growth inhibition is 29.4% (inactive).

As for `O=C(O)C1C(CCl)=C1CCl`, the growth inhibition was -2.9% (inactive).

On to `CC(OC(C(O)C=O)C(O)C(O)CO)C(=O)N[C@@H](C)C(=O)O` (stereo not given in full), for which the growth inhibition was 25.8% (inactive).

As for `CC1(C)C2C/C(=N/O)C(=O)C1C2` (stereo not given), the growth inhibition is -20.2% (inactive).

Take `C/C(O)=C(\C=N\C(=S)N=Nc1c(O)[nH]c2ccccc12)C(=O)Nc1ccccc1C`: the growth inhibition was 62% (inactive).

Regarding `CC(CN(C)C)/C(=N\Nc1ccccc1)c1ccccc1` (stereo not given), the growth inhibition was 35.4% (inactive).

For `COc1ccc(/C=N/CCl)cc1`, the growth inhibition is -1.2% (inactive).

Turning to `CCC(=O)N(C)c1ccccc1`, the growth inhibition is -23.4% (inactive).

Turning to `CNC(=O)n1cnc2ccccc21`, the growth inhibition was 25.3% (inactive).

For the compound `CCCCCCCCCCCCCCCCc1c(C(=O)OC)nc(NN)[nH]c1=O`, the growth inhibition was -12.8% (inactive).

In the case of `C/C(=N/N=C(N)N)c1cnn(C(=N)N)c1C`, the growth inhibition was 28.4% (inactive).

Regarding `CC1CCc2c(O)ccc(O)c21` (stereo not given), the growth inhibition is 8.1% (inactive).

`CC12CCC(=O)C=C1CCC1C2CCC2(C)C1CCC2(O)C(=O)Cn1c(=O)[nH]cc(F)c1=O` (stereo not given): the growth inhibition was 11.4% (inactive).

For the compound `CCOC(=O)C(C)(C)/C=C\C(Cl)=C(Cl)Cl`, the growth inhibition was -34.5% (inactive).

As for `O=C1c2ccccc2C(=O)N1Cl`, the growth inhibition is -5.75% (inactive).

As for `COC(=O)C(CO)NC(=O)C(CC(C)C)NC(=O)C(CC(C)C)NC(=O)OCc1ccccc1` (stereo not given), the growth inhibition was 13.2% (inactive).

On to `NC(=O)NC(N)=O`, for which the growth inhibition was 21.9% (inactive).

On to `O=C(C[N+]1(c2ccccc2)CCOCC1)c1ccccc1`, for which the growth inhibition is 21.1% (inactive).

Take `CC1OC(CC(=O)O)CC2=C1C(=O)c1c(O)cccc1C2=O` (stereo not given): the growth inhibition was 10.2% (inactive).

Regarding `CCNc1ncc2nc(CC(=O)OC)c(=O)n(CC)c2n1`, the growth inhibition was -4.4% (inactive).

As to `N#C/C(=C1/Sc2c(nc[nH]c2=O)N1c1ccccc1)c1nc2ccccc2[nH]1`, the growth inhibition is -41.9% (inactive).

As for `O=C(CSc1cc(Cl)c(Cl)cc1Cl)Nc1cccc(Cl)c1`, the growth inhibition was 3.5% (inactive).

As to `O=C(/C=C/c1ccc(Cl)cc1)c1cccs1`, the growth inhibition is -7.75% (inactive).

In the case of `COC(=O)C1=C(C)N(NC(N)=O)C(C)(O)C12CCOC2=O` (stereo not given), the growth inhibition is -14.1% (inactive).

For the compound `CN(C)CCCNC(=O)N/N=C/c1ccc(O)cc1`, the growth inhibition is -25.2% (inactive).

On to `O=C1C(=C(c2ccccc2)N2CCCCC2)C(=O)c2ccccc21`, for which the growth inhibition is 3.2% (inactive).

As to `Cc1nnc2cc(C(=O)O)c3ccccc3n2c1=O`, the growth inhibition was -31.8% (inactive).

Consider `COc1cc(OC)c(OC)cc1/C=N/N=C(\N)NO`, for which the growth inhibition was -10.4% (inactive).

`CC(=O)c1c(C)[nH]c(-c2ccccc2)c1NS(=O)(=O)c1ccc(N)cc1`: the growth inhibition is 8.95% (inactive).

In the case of `O=C(CCN1CCCCC1)Nc1ccc2sc3ccccc3c(=O)c2n1`, the growth inhibition was 10.7% (inactive).

In the case of `CCCC(SCCO)C(CC)CSCCO` (stereo not given), the growth inhibition is 5.7% (inactive).
